These results are taken from PubChem BioAssay (EPA / NIEHS).

Read-out in assay [1]: Monokine induced gamma interferon (MIG), CXCL9 (gene 4283)
Briefly: BSK_SAg_MIG: BioMAP Diversity Plus: SAg Assay for Monokine induced gamma interferon (MIG) Biomarker Activity (AID 2283092). Conditions: primary human HUVEC with PBMC; actives raise or lower the signal. The gist of the method:
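Endothelial cells and PBMC were co-cultured, exposed to test chemicals, and sampled 24 h later. MIG was measured by ELISA, and responses were fitted in both directions relative to DMSO.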

Assay [2] can be described thus: BSK_SAg_PBMCCytotoxicity: PBMC Cytotoxicity Assessment in the BioMAP Diversity Plus: SAg Assay (AID 2283093).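 For AC50: PBMC superantigen activated with SEB plus TSST-1 one hour after compound addition.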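 Note: PBMC viability measured as Alamar Blue reduction fluorescence at 546/580 nm; fitted both ways against DMSO so a hit may be loss or gain of signal.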 The following applies: primary human HUVEC with PBMC. The gist of the method: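 Compound added to 75,000 PBMC/well for 1 h; SEB and TSST-1 then added at 20 ng/mL final each; 90 h incubation; Alamar Blue 6 h; read 546/580 nm ex/em. Activity fitted bidirectionally relative to DMSO baseline.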

Read-out in assay [3]: Interleukin-8 (IL8), CXCL8 (gene 3576)
Briefly: BSK_SAg_IL8: BioMAP Diversity Plus: SAg Assay for Interleukin-8 (IL8) Biomarker Activity (AID 2283094). Conditions: primary human HUVEC with PBMC; actives raise or lower the signal. The gist of the method:
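ELISA read-out of IL-8 in a primary human vascular co-culture (umbilical vein endothelium plus PBMC), taken 24 h after compound addition. Values derive from bidirectional fits against DMSO negative controls.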

Assay [4] can be described thus: BSK_SAg_Proliferation: Cell Proliferation Assessment in the BioMAP Diversity Plus: SAg Assay (AID 2283095).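 Note: relative cell number as total protein by SRB absorbance in sub-confluent culture.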 Conditions: primary human HUVEC with PBMC. The gist of the method: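 Cells (endothelium plus PBMC, human primary) were dosed with chemical, cultured 96 h, fixed in 10% TCA and stained with 0.1% SRB. Absorbance at 560 nm gave relative protein, fitted bidirectionally relative to DMSO.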

The nature of assay [5]: BSK_SAg_SRB: Viability Assessment in the BioMAP Diversity Plus: SAg Assay (AID 2283096).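 Note: cells read one day after compound addition; hits may be either gain or loss of signal compared with DMSO.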 The following applies: primary human HUVEC with PBMC. The gist of the method: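 Total protein by sulforhodamine B staining, 24 h after dosing, in HUVEC–PBMC co-culture; DMSO-referenced bidirectional fitting.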
Assay [6] addresses Cytochrome P450 2C19 (Homo sapiens) (UniProt P33261). The experiment in a line: NVS_ADME_hCYP2C19: NovaScreen (NVS) CYP450-related Enzyme Activity (ADME) Assay for human CYP2C19 (AID 2283113; active = hit-call score of the fitted dose curve at least 0.9, where 1 is the maximum;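 for AC50: potency for inhibition seen as loss of fluorescent signal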). The gist of the method: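 Cell-free recombinant human CYP2C19 from insect cells, fluorescent substrate; activity read by fluorescence intensity 1 h after dosing. Primary screen in duplicate at 10 uM; actives retested in concentration series. Signal loss versus acetonitrile negative control.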

Assay [7] addresses human CYP19A1, CYP19A1 (gene 1588) (UniProt P11511). Briefly: NVS_ADME_hCYP19A1: NovaScreen (NVS) CYP450-related Enzyme Activity (ADME) Assay for human CYP19A1 (AID 2283098; active = hit-call score of the fitted dose curve at least 0.9, where 1 is the maximum;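 for AC50: potency for inhibitors seen as loss of fluorescent enzyme signal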). The gist of the method: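 Biochem, cell-free; recombinant enzyme + specific substrate; fluorescence intensity at 0.5 h post-dose; 10 uM duplicate primary, conc. series for actives; acetonitrile = negative control/baseline; positive and negative controls on every plate.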

Assay [8] deals with human CYP2A6, CYP2A6 (gene 1548) (UniProt P11509). The experiment in a line: NVS_ADME_hCYP2A6: NovaScreen (NVS) CYP450-related Enzyme Activity (ADME) Assay for human CYP2A6 (AID 2283099; active = hit-call score of the fitted dose curve at least 0.9, where 1 is the maximum). The gist of the method: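 Recombinant human CYP2A6 expressed in insect cells, cell-free; fluorogenic substrate turnover read by fluorescence intensity 0.5 h after dosing. Primary screen 10 uM in duplicate, then concentration-response up to 20 uM; acetonitrile as negative control.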

In assay [9] the target is human CYP1A1, CYP1A1 (gene 1543) (UniProt P04798). The experiment in a line: NVS_ADME_hCYP1A1: NovaScreen (NVS) CYP450-related Enzyme Activity (ADME) Assay for human CYP1A1 (AID 2283100; active = hit-call score of the fitted dose curve at least 0.9, where 1 is the maximum). The gist of the method: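 Recombinant CYP1A1 with a fluorogenic substrate, cell-free, read 1 h after dosing; acetonitrile as negative control. Single-concentration screen at 10 uM in duplicate, then concentration-response up to 20 uM for chemicals meeting ~30% inhibition threshold.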

Assay [10] deals with human CYP2B6, CYP2B6 (gene 1555) (UniProt P20813). Briefly: NVS_ADME_hCYP2B6: NovaScreen (NVS) CYP450-related Enzyme Activity (ADME) Assay for human CYP2B6 (AID 2283101; active = hit-call score of the fitted dose curve at least 0.9, where 1 is the maximum). The gist of the method: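 Cell-free recombinant enzyme assay with a fluorogenic substrate; fluorescence intensity read 1 hour after dosing. Loss of signal relative to acetonitrile negative control indicates inhibition. Primary screen run in duplicate at 10 uM, actives then tested in concentration series.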

For assay [11], the target named is human CYP1A2, CYP1A2 (gene 1544) (UniProt P05177). The experiment in a line: NVS_ADME_hCYP1A2: NovaScreen (NVS) CYP450-related Enzyme Activity (ADME) Assay for human CYP1A2 (AID 2283102; active = hit-call score of the fitted dose curve at least 0.9, where 1 is the maximum;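 for AC50: potency for inhibition since loss of fluorescence marks reduced CYP1A2 activity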). The gist of the method: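 Recombinant human CYP1A2 from insect cells, cell-free, fluorogenic substrate; read 0.5 h after dosing with loss of fluorescence signal indicating inhibition. Primary screen in duplicate at 10 uM, acetonitrile as negative control.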

Assay [12] has as its target Cytochrome P450 2C18 (Homo sapiens) (UniProt P33260). The experiment in a line: NVS_ADME_hCYP2C18: NovaScreen (NVS) CYP450-related Enzyme Activity (ADME) Assay for human CYP2C18 (AID 2283103). The gist of the method:
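Cell-free recombinant human CYP2C18 with fluorogenic substrate; fluorescence intensity read 0.5 h after dosing. Single-point screen at 10 uM in duplicate, then concentration-response up to 20 uM; loss of signal fitted against acetonitrile baseline.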

The target of assay [13] is human CYP2J2, CYP2J2 (gene 1573) (UniProt P51589). Briefly: NVS_ADME_hCYP2J2: NovaScreen (NVS) CYP450-related Enzyme Activity (ADME) Assay for human CYP2J2 (AID 2283106; active = hit-call score of the fitted dose curve at least 0.9, where 1 is the maximum). The gist of the method:
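Cell-free assay of recombinant CYP2J2 with a fluorogenic substrate, read 1 h after dosing; loss of signal versus acetonitrile. Primary screen at 10 uM in duplicate, then concentration-response up to 20 uM for chemicals passing threshold (e.g., 30% inhibition).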

Assay [14] addresses human CYP2D6, CYP2D6 (gene 1565) (UniProt P10635). Briefly: NVS_ADME_hCYP2D6: NovaScreen (NVS) CYP450-related Enzyme Activity (ADME) Assay for human CYP2D6 (AID 2283107; active = hit-call score of the fitted dose curve at least 0.9, where 1 is the maximum). The gist of the method: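 Cell-free assay using recombinant human CYP2D6 expressed in insect cells, with a fluorogenic substrate read after 1 h. Primary screen in duplicate at 10 uM; actives followed up in concentration series. Loss of signal fitted relative to acetonitrile.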

Assay [15] concerns the target human CYP2C8, CYP2C8 (gene 1558) (UniProt P10632). Briefly: NVS_ADME_hCYP2C8: NovaScreen (NVS) CYP450-related Enzyme Activity (ADME) Assay for human CYP2C8 (AID 2283104). The gist of the method: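 Recombinant human CYP2C8 with fluorogenic substrate, 0.5 h, fluorescence intensity; signal loss fitted versus acetonitrile. Screened in duplicate at 10 uM, then actives run in concentration-response up to 20 uM.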

Assay [16] addresses rat CYP2A1, Cyp2a1 (gene 24894) (UniProt P11711). The experiment in a line: NVS_ADME_rCYP2A1: NovaScreen (NVS) CYP450-related Enzyme Activity (ADME) Assay for rat CYP2A1 (AID 2283114). The gist of the method: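 Recombinant rat CYP2A1, cell-free, fluorogenic substrate turnover read by fluorescence intensity 0.75 h after dosing. Primary screen at 10 uM in duplicate; actives rerun as concentration-response up to 20 uM; loss of signal versus acetonitrile control.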

The target of assay [17] is Cytochrome P450 3A4 (Homo sapiens) (UniProt P08684). Briefly: NVS_ADME_hCYP3A4: NovaScreen (NVS) CYP450-related Enzyme Activity (ADME) Assay for human CYP3A4 (AID 2283110; active = hit-call score of the fitted dose curve at least 0.9, where 1 is the maximum). The gist of the method: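 Compounds were first screened in duplicate at 10 uM against recombinant CYP3A4 produced in insect cells, then actives were run in concentration series. Enzyme activity was measured by fluorescence after 0.33 hour, with acetonitrile as baseline.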

Records with an inconclusive call do not appear. The source made the active and inactive calls. Rule for the calls, unless noted: active = hit-call score of the fitted dose curve at least 0.9, where 1 is the maximum; inactive = score below 0.9.

Chain of human CYP19A1, CYP19A1 (gene 1588) (P11511 whole entry, looked up): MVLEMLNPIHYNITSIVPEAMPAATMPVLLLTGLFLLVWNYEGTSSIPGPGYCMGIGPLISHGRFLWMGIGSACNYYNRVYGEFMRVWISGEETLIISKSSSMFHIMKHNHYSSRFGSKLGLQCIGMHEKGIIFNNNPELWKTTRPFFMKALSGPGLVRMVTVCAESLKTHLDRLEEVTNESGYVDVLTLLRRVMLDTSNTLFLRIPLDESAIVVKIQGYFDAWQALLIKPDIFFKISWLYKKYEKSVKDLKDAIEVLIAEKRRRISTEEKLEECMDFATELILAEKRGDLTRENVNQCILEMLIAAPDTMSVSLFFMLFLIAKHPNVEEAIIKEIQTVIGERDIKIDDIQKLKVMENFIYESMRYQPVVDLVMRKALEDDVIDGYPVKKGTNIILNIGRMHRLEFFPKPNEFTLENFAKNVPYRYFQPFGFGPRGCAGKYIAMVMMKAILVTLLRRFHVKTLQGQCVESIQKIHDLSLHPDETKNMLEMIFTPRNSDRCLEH
Chain of human CYP2D6, CYP2D6 (gene 1565) (P10635 whole entry, looked up): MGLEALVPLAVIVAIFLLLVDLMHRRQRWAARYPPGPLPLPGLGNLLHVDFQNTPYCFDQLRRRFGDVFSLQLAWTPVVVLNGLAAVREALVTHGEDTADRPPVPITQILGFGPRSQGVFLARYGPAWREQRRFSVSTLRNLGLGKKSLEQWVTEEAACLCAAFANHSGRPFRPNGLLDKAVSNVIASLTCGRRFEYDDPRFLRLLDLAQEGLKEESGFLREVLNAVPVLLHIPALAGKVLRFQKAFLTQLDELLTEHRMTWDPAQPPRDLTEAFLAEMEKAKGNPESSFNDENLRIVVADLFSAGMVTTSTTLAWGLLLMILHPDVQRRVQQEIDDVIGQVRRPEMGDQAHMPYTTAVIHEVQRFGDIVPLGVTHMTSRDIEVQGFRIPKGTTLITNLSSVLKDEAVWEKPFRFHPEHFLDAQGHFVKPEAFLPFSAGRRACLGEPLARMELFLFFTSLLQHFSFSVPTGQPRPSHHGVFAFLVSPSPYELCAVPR
Chain of human CYP2B6, CYP2B6 (gene 1555) (P20813 whole entry, looked up): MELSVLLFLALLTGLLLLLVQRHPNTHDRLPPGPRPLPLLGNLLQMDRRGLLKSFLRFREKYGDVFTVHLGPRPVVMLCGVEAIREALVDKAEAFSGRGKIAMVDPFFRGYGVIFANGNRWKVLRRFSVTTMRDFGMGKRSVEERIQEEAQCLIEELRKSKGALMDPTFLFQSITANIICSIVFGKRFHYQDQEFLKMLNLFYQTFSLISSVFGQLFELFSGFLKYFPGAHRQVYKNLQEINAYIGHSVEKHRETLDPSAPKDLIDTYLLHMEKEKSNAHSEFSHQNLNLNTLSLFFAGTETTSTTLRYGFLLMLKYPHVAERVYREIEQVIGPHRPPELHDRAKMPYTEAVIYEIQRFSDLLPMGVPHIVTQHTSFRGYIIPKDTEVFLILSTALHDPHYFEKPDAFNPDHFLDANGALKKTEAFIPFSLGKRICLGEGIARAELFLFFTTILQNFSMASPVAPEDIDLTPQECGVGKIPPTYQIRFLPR
Chain of Cytochrome P450 2C18 (Homo sapiens) (P33260 whole entry, looked up): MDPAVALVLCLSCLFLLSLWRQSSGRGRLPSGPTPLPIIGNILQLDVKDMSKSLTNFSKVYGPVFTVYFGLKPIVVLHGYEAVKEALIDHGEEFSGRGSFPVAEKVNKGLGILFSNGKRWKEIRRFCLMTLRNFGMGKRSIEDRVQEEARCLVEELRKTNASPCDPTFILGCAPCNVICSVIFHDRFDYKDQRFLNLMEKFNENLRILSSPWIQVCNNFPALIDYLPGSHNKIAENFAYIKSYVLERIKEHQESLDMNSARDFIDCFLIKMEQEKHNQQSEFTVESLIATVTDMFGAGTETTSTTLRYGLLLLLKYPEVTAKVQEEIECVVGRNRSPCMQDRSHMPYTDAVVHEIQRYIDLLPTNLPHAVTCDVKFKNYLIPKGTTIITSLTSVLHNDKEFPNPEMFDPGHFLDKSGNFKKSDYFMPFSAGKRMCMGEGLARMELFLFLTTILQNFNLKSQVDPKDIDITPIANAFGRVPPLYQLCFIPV
Chain of human CYP1A1, CYP1A1 (gene 1543) (P04798 whole entry, looked up): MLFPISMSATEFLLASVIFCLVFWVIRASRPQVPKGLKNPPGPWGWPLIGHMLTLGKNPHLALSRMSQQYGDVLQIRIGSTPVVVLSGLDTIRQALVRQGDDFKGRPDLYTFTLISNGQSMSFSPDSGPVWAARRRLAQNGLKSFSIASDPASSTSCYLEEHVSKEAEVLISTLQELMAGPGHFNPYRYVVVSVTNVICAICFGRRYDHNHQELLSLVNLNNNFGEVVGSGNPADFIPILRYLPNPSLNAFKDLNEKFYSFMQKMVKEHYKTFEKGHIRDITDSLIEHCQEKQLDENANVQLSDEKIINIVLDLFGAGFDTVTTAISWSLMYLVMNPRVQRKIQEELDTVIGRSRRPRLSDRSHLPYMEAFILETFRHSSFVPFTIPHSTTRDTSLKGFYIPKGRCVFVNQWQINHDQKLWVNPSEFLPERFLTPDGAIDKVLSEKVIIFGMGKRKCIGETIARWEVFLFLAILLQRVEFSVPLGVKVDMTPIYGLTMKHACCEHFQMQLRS
Chain of human CYP2J2, CYP2J2 (gene 1573) (P51589 whole entry, looked up): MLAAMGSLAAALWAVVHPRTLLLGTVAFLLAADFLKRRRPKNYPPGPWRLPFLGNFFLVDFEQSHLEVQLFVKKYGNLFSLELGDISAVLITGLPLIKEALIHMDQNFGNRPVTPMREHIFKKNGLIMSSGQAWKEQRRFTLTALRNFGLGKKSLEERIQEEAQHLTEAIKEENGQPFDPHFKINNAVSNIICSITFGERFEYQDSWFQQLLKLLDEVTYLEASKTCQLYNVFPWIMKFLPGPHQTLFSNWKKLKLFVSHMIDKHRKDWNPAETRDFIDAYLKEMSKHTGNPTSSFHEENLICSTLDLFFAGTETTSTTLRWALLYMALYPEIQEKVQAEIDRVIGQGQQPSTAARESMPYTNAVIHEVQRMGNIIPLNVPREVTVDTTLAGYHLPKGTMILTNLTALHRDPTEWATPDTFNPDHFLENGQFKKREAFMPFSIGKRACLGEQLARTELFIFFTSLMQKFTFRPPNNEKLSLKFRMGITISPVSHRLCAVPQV
Chain of human CYP2A6, CYP2A6 (gene 1548) (P11509 whole entry, looked up): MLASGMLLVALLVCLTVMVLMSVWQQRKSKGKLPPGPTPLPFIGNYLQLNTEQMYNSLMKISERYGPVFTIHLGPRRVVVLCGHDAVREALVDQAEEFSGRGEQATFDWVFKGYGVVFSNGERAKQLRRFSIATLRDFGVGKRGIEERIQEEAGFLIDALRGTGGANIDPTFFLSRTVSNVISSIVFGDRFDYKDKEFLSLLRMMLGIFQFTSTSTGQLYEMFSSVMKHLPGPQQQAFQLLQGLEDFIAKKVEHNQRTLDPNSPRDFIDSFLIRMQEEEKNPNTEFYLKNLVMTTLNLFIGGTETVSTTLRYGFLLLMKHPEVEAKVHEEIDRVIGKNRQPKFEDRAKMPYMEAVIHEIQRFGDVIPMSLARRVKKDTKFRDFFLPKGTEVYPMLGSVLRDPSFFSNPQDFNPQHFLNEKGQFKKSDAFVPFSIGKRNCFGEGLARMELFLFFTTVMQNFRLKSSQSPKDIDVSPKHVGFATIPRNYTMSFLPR
Chain of human CYP1A2, CYP1A2 (gene 1544) (P05177 whole entry, looked up): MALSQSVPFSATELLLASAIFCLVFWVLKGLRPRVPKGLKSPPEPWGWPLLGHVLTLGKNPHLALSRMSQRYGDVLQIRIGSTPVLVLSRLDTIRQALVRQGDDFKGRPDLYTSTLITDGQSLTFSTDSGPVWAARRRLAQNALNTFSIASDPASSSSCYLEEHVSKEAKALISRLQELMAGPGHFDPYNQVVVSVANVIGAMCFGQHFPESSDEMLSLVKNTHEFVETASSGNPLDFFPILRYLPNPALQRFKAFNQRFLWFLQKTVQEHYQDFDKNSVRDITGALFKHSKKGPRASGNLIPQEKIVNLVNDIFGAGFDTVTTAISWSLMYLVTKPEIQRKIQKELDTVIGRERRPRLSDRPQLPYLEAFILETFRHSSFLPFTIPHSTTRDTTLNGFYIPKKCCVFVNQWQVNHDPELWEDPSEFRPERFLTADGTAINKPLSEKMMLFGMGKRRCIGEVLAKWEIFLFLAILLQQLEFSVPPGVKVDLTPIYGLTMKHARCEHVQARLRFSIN
Chain of rat CYP2A1, Cyp2a1 (gene 24894) (P11711 whole entry, looked up): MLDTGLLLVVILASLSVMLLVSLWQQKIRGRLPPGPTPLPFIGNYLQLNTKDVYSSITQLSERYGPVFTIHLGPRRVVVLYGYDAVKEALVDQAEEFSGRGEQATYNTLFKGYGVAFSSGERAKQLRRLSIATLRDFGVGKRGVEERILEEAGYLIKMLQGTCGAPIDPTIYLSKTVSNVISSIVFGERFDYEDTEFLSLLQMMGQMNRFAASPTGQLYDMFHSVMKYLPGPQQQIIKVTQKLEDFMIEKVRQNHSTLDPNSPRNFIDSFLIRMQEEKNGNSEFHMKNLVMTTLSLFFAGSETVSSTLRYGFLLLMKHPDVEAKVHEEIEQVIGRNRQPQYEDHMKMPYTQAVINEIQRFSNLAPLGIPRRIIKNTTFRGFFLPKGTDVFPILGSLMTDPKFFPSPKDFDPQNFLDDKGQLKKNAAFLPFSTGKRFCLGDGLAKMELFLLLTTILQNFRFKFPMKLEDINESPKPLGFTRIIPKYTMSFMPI
Chain of human CYP2C8, CYP2C8 (gene 1558) (P10632 whole entry, looked up): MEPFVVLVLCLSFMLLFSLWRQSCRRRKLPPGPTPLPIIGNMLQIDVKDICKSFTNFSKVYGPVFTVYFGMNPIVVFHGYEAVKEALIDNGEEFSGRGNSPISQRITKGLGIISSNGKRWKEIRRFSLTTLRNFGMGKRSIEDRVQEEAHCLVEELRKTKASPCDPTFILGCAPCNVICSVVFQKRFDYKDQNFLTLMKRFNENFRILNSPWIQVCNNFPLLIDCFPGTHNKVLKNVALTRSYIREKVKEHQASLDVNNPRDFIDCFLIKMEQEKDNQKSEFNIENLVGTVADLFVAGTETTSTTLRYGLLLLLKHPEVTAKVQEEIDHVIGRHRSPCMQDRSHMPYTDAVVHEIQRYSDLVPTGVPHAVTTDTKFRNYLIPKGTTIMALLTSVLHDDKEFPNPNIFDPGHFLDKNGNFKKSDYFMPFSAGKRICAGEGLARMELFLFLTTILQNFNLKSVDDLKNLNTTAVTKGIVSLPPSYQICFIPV

As to `CC(C)OC(=O)Nc1cccc(Cl)c1`, the outcome in assay [1], in [2], in assay [3] and in [4] was inactive. In addition, the AC50 in [5] was 1.76 µM (active).
Take `Cc1[nH]c(=O)n(C(C)(C)C)c(=O)c1Cl`: the result in assay [1] and in [5] was inactive. The AC50 in assay [2] was 9.4 µM (active); in assay [3], 9.86 µM (active); in assay [4] it was 16 µM (active); in assay [6], 6.8 µM (active).
As to `COc1nn(CSP(=S)(OC)OC)c(=O)s1`, the outcome in [1], in assay [2], in assay [3], in [4] and in assay [5] was inactive. The AC50 was 1.23 µM (active) in [7]; 6.42 µM (active) in [8]; 5.47 µM (active) in [9]; 0.35 µM (active) in [10]; 3.25 µM (active) in assay [11]; 3.67 µM (active) in assay [12]. For the same compound, the AC50 in assay [13] was 2.06 µM (active); in [14], 3.83 µM (active); in assay [6], 0.124 µM (active).
As for `CC[C@H](C)[C@H]1O[C@]2(C=C[C@@H]1C)C[C@@H]1C[C@@H](C/C=C(\C)[C@@H](O[C@H]3C[C@H](OC)[C@@H](O[C@H]4C[C@H](OC)[C@@H](O)[C@H](C)O4)[C@H](C)O3)[C@@H](C)/C=C/C=C3\CO[C@@H]4[C@H](O)C(C)=C[C@@H](C(=O)O1)[C@]34O)O2` (tested in a mixture with another compound), the AC50 is 10.8 µM (active) in assay [1]; 6.1 µM (active) in [2]; 4.07 µM (active) in [3]; 4.56 µM (active) in assay [4]; 5.54 µM (active) in assay [5]; 5.02 µM (active) in assay [12]. Besides, the AC50 was 2.79 µM (active) in assay [15], 5.47 µM (active) in assay [13], 6.36 µM (active) in assay [6] and 12.7 µM (active) in assay [16]. In addition, the result in [7] and in assay [9] was inactive.
For `O=C1c2ccccc2C(=O)N1SC(Cl)(Cl)Cl`, the outcome in assay [1], in assay [2], in [3], in [5], in assay [14] and in assay [6] was inactive. Moreover, the figures for the AC50 in [4], in [7] and in assay [15] were 23.4 µM (active), 1.01 µM (active) and 0.245 µM (active), respectively.
In the case of `C#CCN1C(=O)COc2cc(F)c(N3C(=O)C4=C(CCCC4)C3=O)cc21`, the outcome in [1], in assay [2], in assay [3], in [4], in assay [5] and in assay [11] was inactive. For the same compound, the AC50 in assay [10] was 4.2 µM (active); in [13], 2.5 µM (active).
Take `CC1(C)C(C=C(Cl)Cl)C1C(=O)OC(C#N)c1ccc(F)c(Oc2ccccc2)c1` (stereo not drawn): the outcome in [1], in assay [2], in [3] and in assay [7] was inactive. In addition, the AC50 is 29.9 µM (active) in assay [4], 14.2 µM (active) in assay [5] and 13.5 µM (active) in assay [6].
For the compound `O=[N+]([O-])/N=C1\NCCN1Cc1ccc(Cl)nc1`, the outcome in assay [1], in assay [2], in assay [3], in [4], in [5] and in assay [7] was inactive.
In the case of `O=[N+]([O-])c1c(Cl)c(Cl)c(Cl)c(Cl)c1Cl`, the result in assay [1], in assay [2], in assay [3], in assay [5], in [7] and in assay [9] was inactive. The concentration at half-maximal activity (AC50) in [4] was 31.2 µM (active).
For `Cc1cc(C)nc(NC(=O)NS(=O)(=O)c2ccccc2C(=O)OC2COC2)n1`, the result in assay [1], in assay [2], in assay [3], in assay [4] and in [5] was inactive.
Regarding `CNC(=O)CSP(=S)(OC)OC`, the result in assay [1], in [2], in [3], in assay [4], in assay [5] and in assay [7] was inactive. In assay [14], the compound was classed as inactive. Besides, the AC50 in assay [8] is 4.5 µM (active); in [6] it was 2.73 µM (active).
Take `O=C(O)CCCOc1ccc(Cl)cc1Cl`: the outcome in [1], in assay [2], in assay [3], in [4], in [5] and in assay [7] was inactive. In assay [6], the AC50 is 12.1 µM (active).
For `CC(C)(C)C(O)/C(=C\c1ccc(Cl)cc1Cl)n1cncn1` (stereo not drawn), the result in assay [1] and in assay [2] was inactive. The half-maximal activity concentration (AC50) is 32.2 µM (active) in assay [3]; 29.2 µM (active) in assay [4]; 29.9 µM (active) in assay [5]; 4.73 µM (active) in [7]; 0.705 µM (active) in assay [9]; 0.974 µM (active) in [10]. In addition, the AC50 is 0.0386 µM (active) in [12]; 2.21 µM (active) in assay [13]; 1.2 µM (active) in assay [17]; 0.00727 µM (active) in [6]; 0.477 µM (active) in assay [16].

By AC50 is commonly meant the concentration at which the activity in the assay is half-maximal.
